According to PubChem BioAssay (EPA / NIEHS):
Activity calls are given as the source filed them. Rule for the calls: active = hit-call score of the fitted dose curve at least 0.9, where 1 is the maximum; inactive = score below 0.9.

assay: CCTE_Shafer_MEA_acute_per_burst_spike_number_mean: CCTE's Neural Acute Assay for Average Number of Spikes Per Burst, Shafer Lab (AID 2284015);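 note: hits are decreases in mean spikes per burst versus baseline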
Experimental: CCTE_Shafer_MEA_acute assay is conducted using Axion Biosystems 48 well microelectrode array (MEA) plates and Maestro recording system. Each well of the MEA plate contains a grid of 16 microelectrodes embedded in the culture surface. Electrically active cells, such as neurons, can be cultured over the electrodes, and electrical activity in these cells can be recorded extracellularly. The spontaneous firing of neurons is captured from each electrode on a microsecond timescale providing both temporally and spatially precise data. […] The CCTE_Shafer_MEA_acute assay uses primary cultures of rat cortical neurons. As these cultures mature over time, neural networks develop functional activity and form cohesive networks in which electrical activity can be highly coordinated. Baseline 40-minute recordings are made on days post-plating 13 or 15, followed by a secondary 40-minute recording after chemical exposure.CCTE_Shafer_MEA_acute_per_burst_spike_number_mean is a component of the CCTE_Shafer_MEA_acute assay. It measures the average number of spikes (action potential firings) in a single-electrode burst (temporally-clustered group of spikes) during a recording in a microelectrode array (MEA) using Axion Biosystems Maestro 768 channel amplifier with the AxIS adaptive spike detector. The recordings before and after chemical treatment are used to calculate a percent change in the mean number of spikes per burst in each well.Data from the assay component CCTE_Shafer_MEA_acute_per_burst_spike_number_mean was analyzed into 1 assay endpoint. This assay endpoint, CCTE_Shafer_MEA_acute_per_burst_spike_number_mean, was analyzed in the negative analysis fitting direction relative to DMSO as the negative control and baseline of activity. Using a type of functional reporter, gain or loss-of-signal activity can be used to understand electrical activity.
Spontaneous activity in the cortical cultures was recorded using an Axion Biosystems Maestro 768 channel amplifier and Axion Integrated Studios (AxIS) v1.8 (or later) software. The amplifier recorded from all channels simultaneously (gain = 1200 x; sampling rate = 12.5 kHz/channel): raw signals were filtered with a Butterworth band-pass filter (300-5000 Hz), which filters out slower local field potentials leaving only fast potentials, i.e., "spikes", arising from extracellular currents associated with action potentials (Pine 2006; Wheeler and Nam 2011). On-line spike detection of filtered signals was conducted with the AxIS adaptive spike detector, using a threshold of 8x the root mean squared (rms) noise on each channel. Any electrodes with rms noise levels greater than 5 uV were grounded (e.g., no data were recorded). Once grounded, an electrode was grounded for the duration of the experiment. All recordings were conducted at 37 C. Wells were deemed usable if on the day of the exposure >/= 10 electrodes were active (defined as >/= 5 spikes/min). On DIV 13 or 15, a minimum of three wells from one cortical culture preparation were treated with each compound (0.03-40 uM). Prior to recording baseline activity, each mwMEA plate was placed in the Maestro at 37 C and allowed to sit for 20 min while firing rates stabilized. Baseline activity (40 min) was recorded before the addition of each compound. An additional 40 min of spontaneous activity was recorded in the presence of each compound. Changes in network parameters relative to baseline were assessed following compound treatment.

Row | Structure (SMILES) | outcome | AC50
1 | C=C[Si](OC(C)=O)(OC(C)=O)OC(C)=O | inactive | 
2 | CO[Si](OC)(OC)c1ccccc1 | inactive | 
3 | CN1C(=O)N(C)C(O)C1O (stereo unspecified) | inactive | 
4 | CCOC(=O)c1ccccc1C(=C1C=C(Br)C(=O)C(Br)=C1)c1cc(Br)c(O)c(Br)c1 | inactive | 
5 | CCCCC(CC)COC(=O)c1ccccc1O (stereo unspecified) | inactive | 
6 | CCO[Si](C)(OCC)OCC | inactive | 
7 | Nc1ncn([C@@H]2O[C@H](CO)[C@@H](O)[C@H]2O)c(=O)n1 |  | 5 µM (active)
8 | O=C1CCCN1CCO | inactive | 
9 | O=C(c1ccc(O)cc1)c1ccc(O)cc1O | inactive | 
10 | Nc1ccc(N)c(Cl)c1 | inactive | 
11 | CCCCC(CC)COCC1CO1 (stereo unspecified) | inactive | 
